# Reference: PubChem BioAssay AID2499 (National Center for Advancing Translational Sciences (NCATS), 2010)
# Inconclusive results are not listed. Activity calls are given as the source filed them. Calls come from the whole dose curve; as a rule, active = well fitted inhibition curve with a large enough effect; inconclusive = small, poorly fitted or top-dose-only effect; inactive = flat fitted curve, though single readings scatter.
# Biological target: Galactokinase (Homo sapiens) (UniProt P51570)
# Experiment: Confirmation Assay for Inhibitors of Human Galactokinase (GALK): probe SAR
# Settings: purified GALK, Kinase-Glo ATP depletion luminescence; series mostly up to 115 µM; activity change, negative = inhibition: at the top concentration
# Source text: NIH Molecular Libraries Probe Production Centers Network [MLPCN] NIH Chemical Genomics Center [NCGC] MLPCN Grant: R03 MH085689-01 Assay Submitter (PI): Kent Lai (University of Utah School of Medicine, 50 N Mario Capecchi Drive, Salt Lake City, UT 84132) NCGC Assay Overview Inherited deficiency of galactose-1-phosphate uridyltransferase (GALT) can result in a potentially lethal disorder called Classic Galactosemia (OMIM 230400). Several lines of evidence indicate that an elevated level of galactose-1-phosphate (gal-1-p), the product of galactokinase (GALK), is a major, if not sole, pathogenic mechanism in patients with classic galactosemia. Therefore, finding inhibitors of GALK is a potential novel therapy for this inherent metabolic disease and is the long term goal of this project. Active compounds observed in the qHTS GALK assay (AID: 1868) were cherry picked and re-screened for validation. GALK (provided by Kent Lai) was assayed using ATP and D-(+)-Galactose (Sigma-Aldrich cat# G0750) as substrates. Promega Kinase-Glo Plus (cat# V3774) technology was used to detect the residual ATP following kinetic reaction. Briefly, the Kinase-Glo Plus contains Ultra-Glo [1] luciferase and D-luciferin which generates a bioluminescence signal from the remaining ATP. Kinase reactions with and without GALK were used as negative and positive controls together with Protein Tyrosine Phosphatase CD45 inhibitor (EMD Bioscience cat# 540215) which is shown to inhibit GALK activity.
# NCGC Assay Protocol Summary: Three uL/well of ATP-buffer solution (35 uM ATP, 20mM HEPES pH8.0, 5 mM MgCl2, 60 mM NaCl, 1 mM DTT, 0.01% BSA final concentration) was dispensed into 1536-well, assay plates (Greiner, solid white medium-binding plates) with Aurora Discovery BioRAPTR Flying Reagent Dispenser (FRD; Beckton-Dickenson). Compound and control solution (23 nL) was transferred to the assay plate using the Kalypsys 1536-pin tool apparatus. One uL/well GALK-galactose solution (5 nM GALK, 100 uM galactose, 20 mM HEPES pH8.0, 5 mM MgCl2, 60 mM NaCl, 1 mM DTT, 0.01% BSA final concentration) was then added using the FRD yielding a total kinase reaction volume of 4 uL/ well. After 1 hour of room temperature incubation, 4 uL Kinase-Glo Plus reagent was added for a final assay volume of 8 uL/well. Luminescence was detected with the ViewLux plate reader (Perkin Elmer, Waltham, MA) after 2 min incubation using a 1 sec exposure time and 2x binning.
# Sequence of Galactokinase (Homo sapiens) (P51570 whole entry, looked up): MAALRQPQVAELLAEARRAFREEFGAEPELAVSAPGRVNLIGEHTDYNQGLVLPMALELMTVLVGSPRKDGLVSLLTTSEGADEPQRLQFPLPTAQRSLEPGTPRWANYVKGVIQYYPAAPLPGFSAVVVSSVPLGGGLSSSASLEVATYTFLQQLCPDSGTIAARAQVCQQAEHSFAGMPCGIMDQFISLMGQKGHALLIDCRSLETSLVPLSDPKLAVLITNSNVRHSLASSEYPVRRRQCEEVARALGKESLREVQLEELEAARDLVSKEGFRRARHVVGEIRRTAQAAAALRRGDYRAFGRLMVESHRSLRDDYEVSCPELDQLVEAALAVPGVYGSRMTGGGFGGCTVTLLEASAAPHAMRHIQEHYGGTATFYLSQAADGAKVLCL
SMILES,"activity change, negative = inhibition",Potency
O=C1CCCC2=C1[C@@]1(CCC(c3ccccc3)C1)N=C(Nc1nc3ccccc3o1)N2 (some centres undefined),-22.8% (inactive),
O=C1CCCC2=C1C(c1ccccc1Cl)N=C(Nc1nc3ccccc3o1)N2 (centres undefined),,0.595 µM (active)
CC1(C)CC(=O)C2=C(C1)NC(Nc1nc3ccccc3o1)=NC2c1cccc(F)c1 (centres undefined),-4.97% (inactive),
O=C1CCCC2=C1C1(CCCCC1)N=C(Nc1nc3ccccc3o1)N2,,13.3 µM (active)
Cn1c(NC2=NC3(CCCC3)C3=C(CCCC3=O)N2)nc2ccccc21,-25% (inactive),
O=C1CCCC2=C1C(c1ccc(Cl)cc1)N=C(Nc1nc3ccccc3o1)N2 (centres undefined),-19.6% (inactive),
O=C1CCCC2=C1C1(CCCC1)N=C(Nc1nc3ccccc3n1Cc1ccccc1)N2,-7.66% (inactive),
Cc1ccc2oc(NC3=NC4(CCCC4)C4=C(CCCC4=O)N3)nc2c1,,5.95 µM (active)
CC1(C)CC(=O)C2=C(C1)NC(Nc1nc3ccccc3o1)=NC2c1cccc(O)c1 (centres undefined),,21.1 µM (active)
O=C1CCCC2=C1C1(CCS(=O)(=O)C1)N=C(Nc1nc3ccccc3o1)N2 (centres undefined),,6.68 µM (active)
O=C1CCC2=C1C1(CCCC1)N=C(Nc1nc3ccccc3o1)N2,,11.9 µM (active)
O=C1CCCC2=C1C1(CCC1)N=C(Nc1nc3ccccc3o1)N2,,18.8 µM (active)
CC1(C)CC(=O)C2=C(C1)NC(Nc1nc3ccccc3o1)=NC2c1ccccc1Cl (centres undefined),,8.41 µM (active)
Cc1nc(Nc2nc3ccccc3o2)nc2c1C(=O)CC(C)(C)C2,-7.11% (inactive),
O=C1CCC2=C1C(c1ccccc1Cl)N=C(Nc1nc3ccccc3o1)N2 (centres undefined),,11.9 µM (active)
O=C1CC(c2ccccc2)CC2=C1C1(CCCCC1)N=C(Nc1nc3ccccc3o1)N2 (centres undefined),-21.5% (inactive),
CCC1CCC2(C1)N=C(Nc1nc3ccccc3o1)NC1=C2C(=O)CCC1 (centres undefined),,inactive
Cc1ccc(C2N=C(Nc3nc4ccccc4o3)NC3=C2C(=O)CC(C)(C)C3)cc1 (centres undefined),2.65% (inactive),
O=C1CCCC2=C1C1(CCSCC1)N=C(Nc1nc3ccccc3o1)N2,,1.06 µM (active)
COc1cccc(C2N=C(Nc3nc4ccccc4o3)NC3=C2C(=O)CC(C)(C)C3)c1 (centres undefined),,37.5 µM (active)
O=C1CCCC2=C1C1(CCCC1)N=C(Nc1nc3cc(Br)ccc3o1)N2,,7.49 µM (active)
O=C1CCCC2=C1C1(CCCC1)N=C(Nc1nc3cc(Cl)ccc3o1)N2,,6.68 µM (active)
CC1CCC2(C1)N=C(Nc1nc3ccccc3o1)NC1=C2C(=O)CCC1 (centres undefined),,11.9 µM (active)
O=C1CCCC2=C1C1(CCSC1)N=C(Nc1nc3ccccc3o1)N2 (centres undefined),,2.66 µM (active)
CC1(C)CC(=O)C2=C(C1)NC(Nc1nc3ccccc3o1)=NC21CCCC1,,6.68 µM (active)
CC1(C)N=C(Nc2nc3ccccc3o2)NC2=C1C(=O)CCC2,,47.3 µM (active)
COc1ccccc1C1N=C(Nc2nc3ccccc3o2)NC2=C1C(=O)CC(C)(C)C2 (centres undefined),-2.26% (inactive),
COc1ccc(C2N=C(Nc3nc4ccccc4o3)NC3=C2C(=O)CC(C)(C)C3)cc1 (centres undefined),-22.4% (inactive),
O=C1CCCC2=C1C1(CCCC1)N=C(Nc1nc3cc4ccccc4cc3o1)N2,-18.8% (inactive),
